Source: PubChem BioAssay
This is a sample that favours compounds with a hit; in the whole collection about 7.9% have one here.
LASV entry inh: inhibitors of Lassa virus binding or cell entry | Potency, µM (highest dose often 37.9 µM), actives largely listed as inhibitors | 300,000 compounds, 1.2% hits | Lassa virus pseudotype entry inhibition, cell reporter | AID 540256; calls by dose curve; tested in HEK293 cells; further: nearly all actives have a fitted effect of over 50% in size
HCV inh: HCV inhibition; Potency, µM (top dose mostly 41.8 µM), actives largely listed as inhibitors; 340,000 compounds, 3.4% hits; Huh7.5.1 HCVcc-Cre infection, luciferase reporter, 44 h; active means well fitted inhibition curve with a large enough effect; inconclusive means small, poorly fitted or top-dose-only effect, or another doubt; inactive means no such curve, though single readings can be large or run the other way
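Luciferase read-out (15 sec integration) after a 15 min room-temperature substrate step quantifies HCVcc-Cre infection. Cells, 1,000 per well, had compound added 4 h post-plating, then virus at ~0.5 moi, and were cultured 44 h.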
HCMV antiviral: human cytomegalovirus inhibition. HFF cells, HCMV-luciferase reporter, 72 h; stronger effect = lower value. activity change, negative = inhibition, % at 57.5 µM. 410,000 compounds, 4.5% hits; in the data active means activity change below about -60%; inconclusive means no clear call, values can overlap the other calls; inactive means above about -39%
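HFF cells seeded 16 h at 37C, treated with compounds, infected with luciferase-reporter HCMV at MOI 1 PFU/cell; luciferase read at 72 h post infection, normalized to buffer-only and Salinomycin controls.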
FMDV inh: antivirals against foot and mouth disease virus | FMDV antiviral cell-based qHTS | Potency, µM (titrated, usually from 57.9 µM), hits mostly inhibitors | 410,000 compounds, 1.2% hits; calls by dose curve; tested in HEK293T cells; further: read-out not given here; nearly all actives have a fitted effect of over 45% in size
Marburg entry inh: inhibitors of Marburg virus binding or cell entry; Potency, µM (doses to about 37.8 µM), most hits filed as inhibitors; Marburg virus pseudotyped entry inhibition, cell reporter; 300,000 compounds, 1.8% hits; calls by dose curve; tested in HEK293 cells
Large screens that a line does not name were inactive; ! = repeats disagree.

CC(=O)SC1CC2=CC(=O)CCC2(C)C2CCC3(C)C(CCC34CCC(=O)O4)C12 (stereo not given)	HCV inh inconclusive, HCMV antiviral -63.2
Cc1cc(CNC(=O)c2cnn(-c3nccc(-c4cc(C)sc4C)n3)c2C2CC2)on1	none (no result: LASV entry inh, HCV inh, HCMV antiviral, Marburg entry inh)
COc1ccc(CNC(=O)c2ccc3c(Cl)c4c(nc3c2)CCCC4)c(OC)c1	LASV entry inh inconclusive, HCMV antiviral inconclusive (no result: HCV inh)
Cc1nc(-c2ccc(NC(=O)C3CC3)cc2)cs1	Marburg entry inh inconclusive
O=C(NCCc1ccncc1)[C@@H]1[C@@H](CO)[C@@H]2Cn3c(ccc(-c4ccccc4)c3=O)[C@@H]2N1C(=O)C1CC1	none (no result: LASV entry inh, HCV inh, FMDV inh, Marburg entry inh)
CC[C@@]1(C(=O)OC)N[C@H](CN(C)C(=O)Nc2ccc(C(F)(F)F)cc2)[C@@H]2C(=O)N(Cc3ccccc3)C(=O)[C@@H]21	none (no result: LASV entry inh, Marburg entry inh)
O=C(NC1CCCCC1)c1cccc2c1C(=O)c1ccc(N3CCC(Cc4ccccc4)CC3)cc1S2(=O)=O	none (no result: LASV entry inh, Marburg entry inh)
CCCCCn1c(=O)[nH]c2cc(C(=O)NC(C)CC)ccc2c1=O (stereo not given)	none (no result: HCV inh)
O=C(NCc1ccccc1F)c1cc2ccccn2n1	none (no result: HCV inh, Marburg entry inh)
Cc1cccc(N2CCN(CCCNC(=O)c3sc4ncccc4c3-n3cccc3)CC2C)c1 (stereo not given)	FMDV inh inconclusive (no result: HCV inh, Marburg entry inh)
CCn1cc(/C=C/C(=O)Nc2ccn(Cc3c(F)c(F)cc(F)c3F)n2)cn1	HCV inh inconclusive, HCMV antiviral -70, Marburg entry inh inconclusive
CCOC(=O)c1c(C)[nH]c(C(=O)N2CCc3cc(OC)c(OC)cc3C2)c1C	LASV entry inh inconclusive, HCV inh 11.2µM, FMDV inh inconclusive
COc1ccc(CN2C(=O)C(n3c(C)ccc3C)c3cc(OC(F)(F)F)ccc32)cc1 (stereo not given)	HCMV antiviral -88 (no result: LASV entry inh, HCV inh, FMDV inh, Marburg entry inh)
Cc1ccc(/C=N/Nc2ccc3ccccc3n2)o1	LASV entry inh 5.01µM, HCMV antiviral -79.0, Marburg entry inh 1.26µM
COc1ccc(CCNC(=O)CCCn2c(SCC#N)nc3ccccc3c2=O)cc1OC	none
CCc1cccc(NC(=O)c2ccc(NC(=O)N3CCSc4ncccc43)cc2)c1	FMDV inh 28µM (no result: HCV inh, Marburg entry inh)
Cc1cc(C)cc(NC(=O)CCS(=O)(=O)c2cccc3nsnc23)c1	none (no result: HCV inh)
COCCn1c(SCC(=O)c2ccccc2)nc2c(c1=O)SC(C)C2 (stereo not given)	none (no result: FMDV inh)
CC(=O)Nc1ccc(C)cc1-c1nc2ccccc2n(CC(=O)Nc2cc(Cl)ccc2C)c1=O	none (no result: HCV inh)
COc1ccccc1C1c2ccc3ccccc3c2Oc2ncn(CCCO)c(=N)c21 (stereo not given)	LASV entry inh inconclusive, HCV inh inconclusive, Marburg entry inh inconclusive (no result: HCMV antiviral)
COc1ccc(CNC(=O)c2sccc2-c2ccccc2)cc1OC	HCMV antiviral -71, FMDV inh inconclusive (no result: LASV entry inh, Marburg entry inh)
COc1cccc(-c2nn(C)c3sc(C(=O)NCc4ccc(C)cc4)cc23)c1	LASV entry inh inconclusive, HCV inh inconclusive
CN(C)c1ccc(CNc2ccc3c(c2)ncn3C)cc1	HCV inh inconclusive, HCMV antiviral -102.1, Marburg entry inh inconclusive
CCn1c(/C=C/c2cc(Br)ccc2O)nc2ccccc2c1=O	HCV inh inconclusive, HCMV antiviral -93, FMDV inh inconclusive (no result: LASV entry inh, Marburg entry inh)
CC1(C)CN(C2CCCCC2)C(=O)[C@@H]1CC(=O)Nc1ccccc1	none (no result: HCV inh, HCMV antiviral, FMDV inh, Marburg entry inh)
Cn1c(=O)c2c(nc(N3CCCCC3)n2CCSc2nc3ccccc3s2)n(C)c1=O	LASV entry inh inconclusive, HCV inh inconclusive
CC(=O)OC[C@]12CCC(C)=C[C@H]1O[C@@H]1[C@H](O)[C@@H](OC(C)=O)[C@@]2(C)[C@]12CO2	HCV inh inconclusive, HCMV antiviral -77, FMDV inh inconclusive (no result: LASV entry inh, Marburg entry inh)
COc1ccc(C2c3c(ncn(CCN4CCOCC4)c3=N)Oc3ccc4ccccc4c32)cc1OC (stereo not given)	LASV entry inh inconclusive, HCV inh inconclusive, FMDV inh inconclusive, Marburg entry inh 10µM
CC(=O)NC(c1ccc(Cl)cc1)c1ccc2cccnc2c1O (stereo not given)	HCV inh 4.5µM, HCMV antiviral -99 (no result: LASV entry inh, Marburg entry inh)
Nc1ncnc2c1ccn2[C@@H]1O[C@H](CO)[C@@H](O)[C@H]1O	HCV inh 35µM, HCMV antiviral -106, FMDV inh inconclusive (no result: LASV entry inh, Marburg entry inh)
COc1cccc(NC(=O)CCN2CCN(CCO)CC2)c1	none (no result: HCV inh, Marburg entry inh)
Cc1cc(NCc2ccccn2)n2ncc(-c3ccc(Cl)cc3)c2n1	HCV inh inconclusive, Marburg entry inh inconclusive
COc1ccc(OCC(=O)NCCS(=O)(=O)N2CCN(c3cccc(Cl)c3)CC2)cc1	none (no result: HCV inh, Marburg entry inh)
Cc1ccc(N(CC(=O)N2CCc3ccccc32)C2=NC(=O)CS2)cc1	HCV inh 6.3µM, FMDV inh inconclusive
CCOc1ccccc1NC(=O)Nc1ccc2nc(N3CCN(C)CC3)cc(C)c2c1	LASV entry inh inconclusive, HCMV antiviral -106 (no result: HCV inh, Marburg entry inh)
Cc1cc(NC(=O)c2cc(-c3cccc(Cl)c3)on2)nn1Cc1ccc(Cl)cc1	HCMV antiviral -80.4, FMDV inh inconclusive (no result: HCV inh)
O=S(=O)(c1ccc2c(c1)OCCO2)N1CCC(c2nc3ccc(Cl)cc3[nH]2)CC1	HCV inh inconclusive, HCMV antiviral -96, FMDV inh 14µM, Marburg entry inh inconclusive
